Bioassay records as filed in PubChem.
Sampled rows, rich in hits. Any-hit rate of the full collection: about 7.6%.
KB-V1 cytotox: kills drug-selected multidrug resistant KB-V1 cells. AID 1347076. 400,000 compounds, 3.4% hits. KB-V1 MDR cells viability, CellTiter-Glo, 72 h. Potency, µM (highest dose often 46.1 µM), most hits filed as cytotoxic; further: potency means the concentration at half of the fitted maximal effect; on the % scale 0 is the no-effect control and ±100 the full control effect; nearly all actives have a fitted effect of over 60% in size
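qHTS viability screen in drug-selected KB-V1 MDR cells: 72 h compound treatment at 37 degrees C, ATP luminescence end point.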
KCNH2 WT inh: KCNH2 (human, wildtype) channel inhibition; Q12809; U2OS, BacMam KCNH2, thallium flux FluxOr; stronger effect = lower value; activity change, % at 1.84 µM; 340,000 compounds, 0.37% hits;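 active means maximum activity change below -70%; inconclusive means maximum activity change between -70% and -50%; inactive means maximum activity change above -50%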; further: on the % scale 0 is the no-effect control and ±100 the full control effect
Target sequence (Q12809 whole entry, looked up): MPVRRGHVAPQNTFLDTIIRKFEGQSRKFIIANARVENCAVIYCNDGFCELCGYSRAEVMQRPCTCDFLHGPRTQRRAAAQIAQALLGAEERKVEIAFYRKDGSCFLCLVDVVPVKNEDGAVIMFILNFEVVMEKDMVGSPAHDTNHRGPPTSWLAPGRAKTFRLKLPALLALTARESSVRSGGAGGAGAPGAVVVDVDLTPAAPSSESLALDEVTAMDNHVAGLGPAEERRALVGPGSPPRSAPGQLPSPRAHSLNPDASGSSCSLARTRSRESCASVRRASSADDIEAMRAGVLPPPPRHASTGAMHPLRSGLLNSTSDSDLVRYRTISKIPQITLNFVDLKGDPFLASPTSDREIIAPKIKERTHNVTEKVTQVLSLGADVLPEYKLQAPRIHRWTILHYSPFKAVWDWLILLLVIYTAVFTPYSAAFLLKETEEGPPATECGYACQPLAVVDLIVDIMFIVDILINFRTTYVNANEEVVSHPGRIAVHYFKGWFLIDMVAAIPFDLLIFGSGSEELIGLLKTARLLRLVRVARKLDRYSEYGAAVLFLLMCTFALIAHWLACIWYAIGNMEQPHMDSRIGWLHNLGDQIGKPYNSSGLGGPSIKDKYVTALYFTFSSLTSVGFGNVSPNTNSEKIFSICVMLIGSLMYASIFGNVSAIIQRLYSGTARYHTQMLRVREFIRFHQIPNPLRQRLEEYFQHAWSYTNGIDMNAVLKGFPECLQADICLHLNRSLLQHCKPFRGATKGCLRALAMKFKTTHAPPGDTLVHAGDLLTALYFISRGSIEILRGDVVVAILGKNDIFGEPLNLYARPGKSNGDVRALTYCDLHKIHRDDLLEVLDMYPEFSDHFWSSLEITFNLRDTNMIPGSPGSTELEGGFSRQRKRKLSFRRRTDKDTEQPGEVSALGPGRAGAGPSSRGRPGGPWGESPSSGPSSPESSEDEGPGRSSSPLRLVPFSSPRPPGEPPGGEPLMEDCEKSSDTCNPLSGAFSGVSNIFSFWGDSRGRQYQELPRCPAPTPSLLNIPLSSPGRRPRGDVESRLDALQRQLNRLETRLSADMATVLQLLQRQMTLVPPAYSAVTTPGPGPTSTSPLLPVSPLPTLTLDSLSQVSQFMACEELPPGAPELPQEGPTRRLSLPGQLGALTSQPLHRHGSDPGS
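U2OS cells were transduced with wild-type KCNH2 virus (2.03 x 10^8 / mL) for 4 h at room temperature, then cultured overnight at 37 C. Thallium flux was read with FluxOr dye. Rate constants were normalized to DMSO controls.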
KB-3-1 tox: KB-3-1 parental cell cytotoxicity. KB-3-1 viability, CellTiter-Glo ATP luminescence, 72 h. 400,000 compounds, 1.4% hits. AID 1347075. Potency, µM (highest dose often 46.1 µM), hits mostly cytotoxic; further: potency means the concentration at half of the fitted maximal effect; on the % scale 0 is the no-effect control and ±100 the full control effect; nearly all actives have a fitted effect of over 60% in size
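Using CellTiter-Glo luminescence, growth of non-resistant KB-3-1 adenocarcinoma cells is assessed 72 h after pin-tool compound addition at 37 °C. Normalized responses across the concentration series yield fitted curves.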
MCF10A rerep: DNA re-replication induction in MCF 10a cells. MCF 10A DNA re-replication, Hoechst nuclear intensity, 48 h. Potency, µM (series often up to 46.1 µM), without a hit: top-dose activity, positive = re-replication, usual class: activators. 350,000 compounds, 2.9% hits; further: potency means the concentration at half of the fitted maximal effect; % of control where 0% means no effect; nearly all actives have a fitted effect of over 50% in size
SW480 rerep: inducers of DNA re-replication in SW480 colon cancer cells | SW480 DNA re-replication, Hoechst DNA content imaging, 48 h | Potency, µM (highest dose often 46.1 µM), without a hit: at the highest dose re-replication activation, most hits filed as activators | 340,000 compounds, 1.8% hits; further: potency means the concentration at half of the fitted maximal effect; % of control where 0% means no effect; nearly all actives have a fitted effect of over 55% in size
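Image-based read-out: total Hoechst fluorescence of nuclei (405 nm excitation, 500-530 nm emission), with hits raising the fraction of high-intensity nuclei. SW480 colon cells incubated 48 hr with compounds at 37 C.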
KCNH2 3.1 inh: KCNH2 3.1 (human) potassium channel inhibition; activity change, % (tested at about 1.8 µM); 340,000 compounds, 0.95% hits; U2OS KCNH2 3.1, thallium flux FluxOr; stronger effect = lower value;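 active means maximum activity change below -70%; inconclusive means maximum activity change from -70% to -50%; inactive means maximum activity change above -50%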;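 further: thallium influx rate constant from kinetic fluorescence after stimulation buffer; on the % scale 0 is the no-effect control and ±100 the full control effect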
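Thallium flux read-out: FluxOr dye with Red40 quencher in HBSS/HEPES, 45 min at RT. Rate constants from kinetic reads were normalized to positive and negative DMSO controls. Cells: U2OS virally expressing the 3.1 isoform.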
* hit, by the source's call; i = inactive; ? = inconclusive; · = no result shown; [ ] = another dose, or the depositor's remark. Unless noted, the call rests on the fitted dose curve; in most records, active means well fitted curve in the direction sought with a large enough effect; inconclusive means small, poorly fitted or top-dose-only effect, or another doubt; inactive means no such curve, though single readings can be large; an effect the other way counts as inactive or inconclusive.

SMILES | KB-V1 cytotox | KCNH2 WT inh | KB-3-1 tox | MCF10A rerep | SW480 rerep | KCNH2 3.1 inh
CCOC(=O)c1c(-n2cnnn2)sc2c1CCCC2 | i | 9 | i | 3% | 1% | -4
Cc1cc(N)cc(C)c1-c1c(Br)cc(N)cc1Br | 16µM* | -5 | 13µM* | ? | ? | -16
CN(CC(=O)Nc1ccccc1Br)C(=O)COc1ccc2ccccc2c1 | i | 13 | i | -2% | 4% | 1
O=C(CNc1cccc([N+](=O)[O-])c1)N1CCN(S(=O)(=O)c2ccc(Cl)cc2)CC1 | ? | -12 | i | 4% | 8% | -4
COc1ccc(C(c2c(O)ccc3ccccc23)N2CCOCC2)c(OC)c1 (centres undefined) | i | 2 | i | 3.3µM* | ? | -6
CCc1ccc(OCCNC(=O)c2ccccc2SCc2ccccc2)cc1 | ? | -2 | ? | 16µM* | 8% | -1
CN(C)CCCNC(=O)C[C@H]1C[C@H](C(=O)N2CCCCC2)[C@@]2(C)c3[nH]c4cc(-c5ccco5)ccc4c3CCN2C1=O | i | 0 | i | ? | 2.1µM* | -23
N#Cc1ccc(Oc2cccc3cccnc23)c([N+](=O)[O-])c1 | 21µM* | -2 | i | ? | 12% | 0
COc1ccc(Cl)cc1C(=O)Nc1ccc2oc(-c3ccc(C(C)(C)C)cc3)nc2c1 | i | · | i | · | · | ·
CCOCCCN(C(=O)c1ccco1)C(C(=O)NC1CCCC1)c1cccc(OC)c1OC (centres undefined) | 16µM* | 25 | i | -5% | ? | -3
CCOC(=O)C1CCCN(C(=O)c2cc3ccc(OC)cc3[nH]2)C1 (centres undefined) | i | 5 | i | 0% | 0% | 2
CC(=O)c1ccccc1OCC(O)CN1CCN(C(c2ccccc2)c2ccccc2)CC1 (centres undefined) | i | -74* | ? | 13% | -5% | -85*
CCOC(=O)N1CCN(Cc2nnc(-c3cccc(Br)c3)o2)CC1 | i | · | i | -12% | -22% | -8
O=C(CCSc1nnc2scc(-c3ccccc3)n12)Nc1nc(-c2ccccc2)ns1 | 10µM* | 0 | i | 2% | -3% | -11
COc1ccccc1CC(=O)N(Cc1ccccc1)c1cccc(C)c1 | i | -11 | i | 24% | 25% | 5
O=C(NCc1ccc(F)cc1)c1cc(C2CCCN(C(=O)c3ccc4ccccc4c3)C2)on1 (centres undefined) | i | · | i | · | · | ·
CCOCCCN(C)C1CCN(C(=O)c2oc3ccccc3c2NC(=O)c2cccc([N+](=O)[O-])c2)CC1 | i | -79* | i | 3% | 0% | -107*
CC(C)N(C(=O)[C@H]1C[C@H](CC(=O)NCCN2CCOCC2)C(=O)N2CCc3c([nH]c4cc(-c5ccco5)ccc34)[C@]12C)C(C)C | i | -43 | i | -38% | 16µM* | -15
O=C(COC(=O)c1cnccn1)c1ccc(Br)cc1 | ? | -1 | i | 1% | -1% | -1
Cn1c(=O)c2c(ncn2Cc2ccc(Cl)c(Cl)c2)n(C)c1=O | 2.6µM* | 5 | ? | 17% | 8% | -2
Cc1ccccc1N1CCN(C2=NC(=O)/C(=C\c3cccs3)S2)CC1 | i | -16 | ? | 6.5µM* | ? | -33
N#Cc1c(-c2ccc(Cl)cc2)cc(-c2cccs2)nc1SCC(=O)O | i | 4 | i | 23µM* | 5% | 2
O=C(CSc1nc(-c2cccc(Cl)c2)nc2cc(=O)[nH]n12)Nc1ccccc1 | ? | · | i | · | · | ·
O=C(C[n+]1cc(-c2ccc(Cl)cc2)n2c1CCCCC2)c1ccccc1 | i | 12 | ? | ? | -6%[9.22 µM] | -130*
CN(Cc1ccc(F)cc1)S(=O)(=O)c1ccc2[nH]c(=O)[nH]c2c1 | i | 4 | i | · | · | 4
O=C(O)CCSc1nc2ccccc2n1-c1ccccc1 | i | 2 | i | -1% | -9% | 11
CCCCNCc1ccc(OCc2ccc(Cl)nc2)c(OC)c1 | i | 6 | i | ? | -1% | 7
Cc1noc(Cn2c(=O)c3ccccc3n(CC(=O)Nc3ccc(Cl)cc3)c2=O)n1 | i | · | i | · | · | ·
COc1cc(Nc2c3c(nc4ccccc24)CCC3)cc(OC)c1OC | 3.7µM* | -3 | 2.3µM* | 8.2µM* | 13µM* | 2
